Assay results: the supplement of paper PMC4206461

tested on: Pseudomonas aeruginosa PA14 wild type; assay: respiration area under curve with compound as sole nitrogen source, 24 h (OmniLog AUC (arbitrary units)); higher = more respiration / better utilisation as nitrogen source, active = 2000 or more
Protocol: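 Biolog Phenotype MicroArray plates PM6-PM8: each di/tripeptide is the sole nitrogen source (IF-0 medium with succinate/ferric citrate and dye mix A). Tetrazolium reduction was read in the OmniLog every 15 min for 24 h at 37°C and summarised as area under the respiration curve (arbitrary units). The paper counts values below 2000 as no respiration and above 8000 as solid respiration. Replicate datasets are averaged.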

| Structure (SMILES) | respiration area under curve |
| --- | --- |
| N[C@@H](Cc1ccccc1)C(=O)N[C@@H](Cc1ccc(O)cc1)C(=O)O (plate: PM8) | 2350 (active) |
| CC[C@H](C)[C@H](NC(=O)[C@@H](N)CCCN=C(N)N)C(=O)O (plate: PM6) | 9540 (active) |
| C[C@@H](NC(=O)CN)C(=O)O (plate: PM8) | 5060 (active) |
